Calls of active or inactive are those of the source. No rule for the calls is given here.

The nature of this assay: Vero 76 cell cytotoxicity, cytotoxicity control for VEEV inhibitor project, set 8 (AID 651735). Conditions: Vero 76 cells viability; series mostly up to 50 µM.
As for `COc1ccc(CNc2nc(=O)c3cccnc3s2)cc1`, the outcome was inactive. Consider `CCN1CCN(Cc2nc3ccc(-c4ccccn4)cc3c(=O)n2-c2ccccc2)CC1`, for which the molecule was called inactive. In the case of `CN1CCN(C)C(=Nc2ccc([N+](=O)[O-])cc2C(=O)Nc2ccccc2F)C1`, the molecule was classed as inactive. Consider `COc1ccc(Nc2nc(=O)c3cccnc3s2)cc1`, for which the molecule was called inactive. For `O=c1c2cc([N+](=O)[O-])ccc2nc(CN2CCCNCC2)n1-c1ccccc1` the value was “inactive”; for `O=c1c2cc(F)c(F)cc2nc(CN2CCNCC2)n1-c1ccccc1`, “inactive”; for `CN(c1ccc(OCc2ccccc2)cc1)c1nc(=O)c2cccnc2s1`, “inactive”. As to `O=c1c2cc([N+](=O)[O-])ccc2nc(CN2CCCNC2)n1-c1ccccc1`, the molecule was classed as inactive. As for `COc1ccc(NC(=O)c2cc([N+](=O)[O-])ccc2N=C2CN(C)CCN2C)cc1`, the call was inactive. As for `CN1CCN(C)C(=Nc2ccc(C#N)cc2C(=O)Nc2ccccc2)C1`, the molecule was classed as inactive. Consider `CN1CCN(C)C(=Nc2ccc([N+](=O)[O-])cc2C(=O)Nc2ccccc2)C1`, for which the molecule was called inactive. For `CCN1CCN(Cc2nc3ccc([N+](=O)[O-])cc3c(=O)n2-c2ccccc2F)CC1` the value was “inactive”; for `CCN1CCN(C2c3ncccc3C(=O)N2c2ccccc2)CC1` (stereo not drawn), “inactive”.

These data come from PubChem BioAssay AID651735 (Southern Research Specialized Biocontainment Screening …, 2012).
